HIV RNase H inh-1: inhibitors of HIV-1 reverse transcriptase RNase H. AID 565. hit rate 1.9% among 65,000. P04585. RT-RNase H RNA/DNA duplex cleavage, fluorescence. inhibition, % at 10 µM; in the data active means inhibition above about 50%
RmlC RmlD mix: mixture blocks RmlC and RmlD coupled enzyme activity. inhibition, % at 5.5 µM. AID 1532. hit rate 0.39% among 110,000. RmlC/RmlD coupled enzyme inhibition, 384-well mixture HTS; in the data active means inhibition above about 30%, passing the limit was not always enough; inconclusive means no clear call, values can overlap the other calls
HIV RNase H inh-2: confirmation of HIV-1 reverse transcriptase RNase H inhibitors. shares compounds with HIV RNase H inh-1. Recombinant RT RNase H, fluorescent RNA/DNA duplex cleavage. inhibition, % at 10 µM. hit rate 39% among 1,000. AID 651; in the data active means inhibition above about 48%; inconclusive means no clear call, values can overlap the other calls
Numbers stand for hits; n = inactive; u = inconclusive; x = not tested or not shown. Only a selection was taken, and hits are over-represented in it overall.

SMILES	HIV RNase H inh-1	RmlC RmlD mix	HIV RNase H inh-2
Cc1c(-c2ccccc2)sc(N)c1C(=O)N1CCOCC1	85	n	n
CC1CC(C)CN(C(=O)CSc2nnc(-c3ccc(F)cc3)o2)C1 (configuration not stated)	82	n	n
Cc1ccc(NC(=O)Nc2ccccc2C#N)c(Cl)c1	x	n	x
CC[C@H](C)[C@@H]1NC(=O)c2cc([N+](=O)[O-])cc(I)c2SC[C@@H](C(N)=O)NC(=O)[C@H](CCCCN)NC1=O	x	n	x
CCCCc1ccc(CC(=O)O)cc1	55	n	n
COc1ccc(-c2nnn(CC(=O)NCCc3c[nH]c4ccccc34)n2)cc1OC	x	n	x
COC(=O)c1ccccc1NC(=O)c1sc(=S)n(C)c1N	87	n	74
COc1ccc(C(=O)N2CC3(CC(c4cccc([N+](=O)[O-])c4)=NO3)C[C@H]2C(=O)NCC(N)=O)cc1 (some centres not stated)	x	n	x
O=[N+]([O-])c1ccc(S(=O)(=O)NCCc2cn3ccccc3n2)cc1	x	n	x
CS(=O)CSc1nc2c(cc1C#N)CCCC2 (configuration not stated)	n	n	x
CC(=O)Nc1ccc(OCC(O)Cn2nc(C)c(Br)c2C)cc1 (configuration not stated)	x	n	x
Cc1ccc(C)c(-n2c(N)c(C(N)=O)sc2=S)c1	n	n	x
CCc1nnc(NCC(=O)N2CCc3ccccc32)s1	55	n	x
CSc1nc(C)cc(C)c1C#N	x	n	x
COc1ccc(N(C(=O)c2ccc(F)cc2)C2=CC3CCC(C2)N3C)cc1 (configuration not stated)	x	n	x
CCN1CCN(C(c2cccc(OC)c2)c2sc3nc(C)nn3c2O)CC1 (configuration not stated)	n	x	x
COc1ccc(Cl)cc1-n1c(N)c(C(N)=O)sc1=S	75	n	x
Cc1cccnc1NC(=O)CSc1nnc(Cc2ccccc2)o1	x	n	x
COC(=O)c1cc(C(C)=O)n2ccccc12	x	n	x
N#Cc1c(NC(=O)CSc2ncnc3sccc23)oc(-c2ccco2)c1-c1ccco1	74	n	n
C=CCSc1nc2c(cnn2-c2ccc(C)c(C)c2)c(=O)[nH]1	58.0	n	59.0
Cc1cc(C)n2c(SC/C(O)=C(\C#N)c3nc4ccccc4[nH]3)nnc2n1	83	n	u
Cc1cc(OCC(=O)N(C)C)c2c(-c3ccccc3)cc(=O)oc2c1	n	n	x
CN1/C(=N\O)c2cccc3cccc1c23	61	n	n
Cc1ccc(CNc2ccc(O)cc2)cc1	57	x	n
SMILES	HIV RNase H inh-1	RmlC RmlD mix	HIV RNase H inh-2
COc1ccc(/C(O)=C2\C(=O)C(=O)N(c3cc(C)on3)C2c2cccc(OC)c2OC)cc1C (configuration not stated)	n	n	x
Cc1ccc(CSc2nc3c(c(=O)[nH]2)C(c2ccncc2)C2=C(CCCC2=O)N3)cc1 (configuration not stated)	59	n	n
COCCN1C(=O)N[C@@H](CCc2ccccc2)[C@H](C(=O)OC)[C@H]1C	x	n	x
C=CCSc1nc2c(c(=O)[nH]c(=O)n2C)n1Cc1ccc(C)cc1	84	x	n
CC(=O)SC(C)CC(=O)NCc1ccccc1 (configuration not stated)	x	n	x
CCOC(=O)COc1ccc(Br)cc1C1NC(=O)NC(C)=C1C(=O)NCc1ccccc1 (configuration not stated)	x	n	x
O=C(Nc1cccc(C(F)(F)F)c1)c1cc(-c2ccc(F)cc2)on1	x	n	x
CCCCCCNC(=O)c1c(N)n(/N=C/c2ccco2)c2nc3ccccc3nc12	71	x	88
CCN1C(=O)/C(=C2/Sc3ccc(OC)cc3N2C)SC1=Nc1ccc(C(C)=O)cc1	n	x	x
CC(=O)NC(=S)Nc1ccc(-c2nc3ccc(C)cc3s2)cc1	x	n	x
O=c1cc(CN2CCN(c3ccccc3)CC2)c2cc(O)c(-c3ccccc3)cc2o1	73	n	69
COc1ccc(OC)c(NS(=O)(=O)Cc2ccccc2)c1	77	x	u
CCCc1cc(=O)oc2c(CN3CCOCC3)c(O)ccc12	x	n	x
CC(C)C1O/C(=N/C(=O)Nc2ccc(Cl)c(Cl)c2)NC1=O (configuration not stated)	n	n	x
Cc1nc(C(=O)NC2CCCCC2)sc1C1(C)CC(c2cccnc2)=NO1 (configuration not stated)	x	n	x
CCNC(=O)CSc1ncnc2sccc12	x	n	x
O=C(c1ccc(Cl)c(S(=O)(=O)N2CCOCC2)c1)N1CCN(Cc2ccccc2)CC1	x	n	x
CNC(=O)CN1C(=O)c2cccc3cccc1c23	x	n	x
COc1ccccc1N1CCN(c2nc3ccccn3c(=O)c2C=O)CC1	x	n	x
CCOC(=O)c1cc(-c2ccc(C)cc2)n(CC(=O)NCc2ccco2)c1C	58	n	n
Cc1cccc(NC(=O)CSc2nc3ccccc3o2)c1	x	n	x
COC(=O)CN(c1ccccn1)S(=O)(=O)c1ccccc1	73	n	n
COC(=O)c1ccc(OC)c(CSc2nnc(-c3ccc(C)cc3)o2)c1	66	x	n
CCCCP(=O)(O)CCC(=O)O	n	n	x
CN(C)/C=C(\C=N\OCc1ccc(Cl)cc1Cl)C(=O)Nc1ccc(Cl)c(Cl)c1	x	n	x
SMILES	HIV RNase H inh-1	RmlC RmlD mix	HIV RNase H inh-2
C/C=C/Cn1c(SCc2ccccc2)nc2c1c(=O)[nH]c(=O)n2C	50	n	n
Cc1ccc(Nc2c(-c3ccc(C)o3)nc3cnccn23)cc1	x	n	x
N=C1/C(=C\c2ccc(OCc3ccccc3)cc2)C(=O)N=C2SC(N3CCCC3)=NN12	x	n	x
COc1ccc(C2CC(c3ccccc3)=NN2c2ccc(/C=N/NC(=O)c3ccncc3)cc2)cc1 (configuration not stated)	x	n	x
CCOn1c(=O)c(C)[n+]([O-])c2ccccc21	x	n	x
COC(=O)CON1C(=O)c2ccccc2C1=O	x	n	x
C=CC[C@@H]1C=C(C)C[C@H](C)C[C@H](OC)[C@H]2O[C@@](O)(C(=O)C(=O)N3CCCC[C@H]3C(=O)O[C@H](/C(C)=C/[C@@H]3CC[C@@H](O)[C@H](OC)C3)[C@H](C)[C@@H](O)CC1=O)[C@H](C)C[C@@H]2OC	x	n	x
COc1cc(C2C(C#N)=C(N)Oc3cc(O)ccc32)cc2c1OCO2 (configuration not stated)	n	n	x
O=C(Nc1cccc(Cl)c1)Nc1cccc(Cl)c1	x	n	x
COc1cccc(C2NC(=O)N(CCCC(=O)O)C(C)=C2C(=O)OCc2ccccc2)c1 (configuration not stated)	x	n	x
CCCCNC(=O)c1ccc(CNc2c(N3CCC(C(=O)OCC)CC3)c(=O)c2=O)cc1	x	n	x
CCn1c(-c2ccc(F)cc2)n[nH]c1=S	n	n	x
COc1ccc(N2CCCn3c2nc2c3c(=O)n(CCc3ccccc3)c(=O)n2C)cc1	n	n	x
Cc1c(O)c(CN2CCCC2)cc2c3c(c(=O)oc12)CCC3	n	n	x
CCCC(=O)c1c(NC(C)C)cc(C)oc1=O	n	n	x
COc1cccc(-n2nnnc2SCC(=O)c2ccc(NC(C)=O)cc2)c1	n	n	x
COC(=O)N(c1ccccc1)P1(=S)OCCO1	90	n	54
NS(=O)(=O)c1ccc(N=Cc2c(O)n(C3CCCCC3)c(=O)n(C3CCCCC3)c2=O)cc1	52	x	x
O=C(NC1CS(=O)(=O)CC1NCc1ccccc1)c1ccccc1 (configuration not stated)	n	n	x
Cc1ccc(-n2c(N)c(C(=O)NCc3ccco3)sc2=S)cc1	x	n	x
c1ccc(Nc2nc3ccccc3[nH]2)nc1	80	n	n
CC(C)n1c(SCC(N)=O)nc2c1c(=O)[nH]c(=O)n2C	61	n	n
COCCn1c(SCC(=O)Nc2ccc(NC(=O)c3ccco3)c(OC)c2)nc2ccccc2c1=O	x	n	x
COc1cc(CCCN2C(N)=NC[C@@H]2Cc2ccc(O)cc2)cc(OC)c1OC	x	n	x
CCCCCc1ccc(CC(=O)O)cc1	n	x	x
